# According to PubChem BioAssay (Tox21):
# Where “and” joins values, the source holds several entries; their conditions need not be identical. Equal values may be shown once. Results filed as inconclusive are left out. Some structures have more than one record in an assay (separate samples or runs), and their calls can disagree. Calls of active or inactive are those of the source. Unless noted, calls come from the whole dose curve; as a rule, active = well fitted cell-killing curve with a large enough effect in the repeat runs; inconclusive = weak or mixed curves, or effect the other way; inactive = flat fitted curve, though single readings scatter. Positions of bridges follow the written chain, without caps; N, C: chain ends. Non-standard residues stand in square brackets, D forms with d. Residues, ends and D or L forms follow the SMILES beside them. *: point of attachment. X1 = CC[C@@H](C)[C@@H](N)C1=N[C@H](C(=O)*)CS1; d(aIle) = CC[C@H](C)[C@@H](N)C(=O)O; dOrn = NCCC[C@@H](N)C(=O)O
# Experiment: qHTS assay to identify small molecule antagonists of the estrogen receptor alpha (ER-alpha) signaling pathway using the BG1 cell line (AID 743080; calls by dose curve;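 note: BG1 cells stimulated with 17beta-estradiol alongside compound; nearly all actives have a fitted effect of over 25% in size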; note: potency is the fitted concentration of half-maximal effect)
# Settings: BG1Luc4E2 ERE-luciferase antagonist mode, luminescence; series mostly up to 70.3 µM; activity change, negative = inhibition: at the top concentration
# Procedure, shortened: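 BG1-Luc-4E2 cells (endogenous full-length ER-alpha, stable 4×ERE-luciferase) were starved 5 days in phenol-red-free medium with 10% charcoal-stripped FBS, plated 24 h, then given compound plus 17beta-estradiol for 21.5 h at 37 C; ONE-Glo luminescence read after 30 min.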
# % is set by controls: 0 for no effect and ±100 for the full control effect.
SMILES,"activity change, negative = inhibition",Potency
Nc1cc(Cl)c(NC2=NCCN2)c(Cl)c1,-5.48% (inactive),–
CCOc1ccc(NC(=S)Nc2ccc(OCC)cc2)cc1,3.79% (inactive),–
CCc1ncnc2cc(OC)c(OC)cc12,3.46% (inactive),–
Cc1cc(=O)c(C(=O)N[C@@H](C(=O)N[C@@H]2C(=O)N3C(C(=O)O)=C(CSc4nnnn4C)CS[C@H]23)c2ccc(O)cc2)c[nH]1,0.415% (inactive),–
CC12CCC(C[N+](C)(CCC[N+](C)(C)C)C1)C2(C)C (centres undefined),-3.56% (inactive),–
CN1C(=O)C[C@@H](C(=O)N[C@@H](Cc2cnc[nH]2)C(=O)N2CCC[C@H]2C(N)=O)NC1=O,-0.0749% (inactive),–
COC(=O)[C@H]1[C@H]2C[C@H]3c4[nH]c5ccccc5c4CCN3C[C@H]2CC[C@@H]1O,-2.18% (inactive),–
CC[C@@H](C)[C@H](N)C(=O)O,2.12% (inactive),–
C/C(=C(/CCO)SSCC1CCCO1)N(C=O)Cc1cnc(C)nc1N (centres undefined),–,inactive
C=C(Nc1ccc(OCC)cc1)Nc1ccc(OCC)cc1,–,inactive
O=C(O)/C=C/C(=O)Nc1ccc(S(=O)(=O)Nc2nccs2)cc1,0.721% (inactive),–
CC(C)=CCC/C(C)=C/CC/C(C)=C/CC/C(C)=C/CC1=C(C)C(=O)c2ccccc2C1=O,–,inactive and 9.44 µM (active)
CO/N=C(\C(=O)N[C@@H]1C(=O)N2C(C(=O)O)=C(CSc3nc(C)c(CC(=O)O)s3)CS[C@H]12)c1csc(N)n1,-3.53% (inactive),–
COc1ccc(/C=C/C(=O)O)cc1,-0.915% (inactive),–
CO/N=C(\C(=O)N[C@@H]1C(=O)N2C(C(=O)[O-])=C(C[n+]3cccc4c3CCC4)CS[C@H]12)c1csc(N)n1,-7.5% (inactive),–
NCC1CCC(C(=O)O)CC1 (centres undefined),1.69% [at 32.5 µM] (inactive),–
CCN(CC)CCOC[C@H]1O[C@@H](O)[C@H](OCCN(CC)CC)[C@@H](O)[C@@H]1O,0.842% (inactive),–
CCC(=O)OC(OP(=O)(CCCCc1ccccc1)CC(=O)N1C[C@H](C2CCCCC2)C[C@H]1C(=O)O)C(C)C (some centres undefined),5.86% (inactive),–
CC(C)=CCC/C(C)=C/CC/C(C)=C/CC/C=C(\C)CC/C=C(\C)CCC=C(C)C,–,inactive
CCCCCCCCCC(=O)NO,–,inactive
NCCO/C=C/[C@H](N)C(=O)O,14% (inactive),–
N=C(N)n1cccn1,-0.495% (inactive),–
Nc1c(CC(=O)O)cccc1C(=O)c1ccccc1,–,inactive
Cc1ccc(C(C)(C)c2ccc(C)cc2)cc1,-13.7% (inactive),–
CO[C@H]1C[C@H](O[C@H]2[C@H](C)[C@@H](O[C@@H]3O[C@H](C)C[C@H](N(C)C)[C@H]3O)[C@@H](C)C[C@]3(CO3)C(=O)[C@H](C)[C@@H](O)[C@@H](C)[C@@H](C)OC(=O)[C@@H]2C)O[C@@H](C)[C@@H]1O,3.76% [at 32.5 µM] (inactive),–
CC[C@H]1OC(=O)C[C@@H](O)[C@H](C)[C@@H](O[C@@H]2O[C@H](C)[C@@H](O[C@H]3C[C@@](C)(O)[C@@H](O)[C@H](C)O3)[C@H](N(C)C)[C@H]2O)[C@@H](CC=O)C[C@@H](C)C(=O)/C=C/C(C)=C/[C@@H]1CO[C@@H]1O[C@H](C)[C@@H](O)[C@@H](OC)[C@H]1OC,–,16.8 µM (active) and inactive
O=C1c2c(O)cccc2[C@H]([C@@H]2O[C@H](CO)[C@@H](O)[C@H](O)[C@H]2O)c2cc(CO)cc(O)c21,–,inactive

# Experiment: qHTS assay to identify small molecule antagonists of the estrogen receptor alpha (ER-alpha) signaling pathway using the BG1 cell line - cell viability counter screen (AID 743081);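 note: compound given together with 17beta-estradiol as the ER stimulus; nearly all actives have a fitted effect of over 45% in size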
# Settings: BG1Luc4E2 viability, CellTiter-Fluor, 22 h; series mostly up to 70.3 µM; activity change, negative = cytotoxicity: at the top concentration
SMILES,"activity change, negative = cytotoxicity",Potency
C/C(=C\C(=O)OCCCCCCCCC(=O)O)C[C@@H]1OC[C@H](C[C@@H]2O[C@H]2[C@@H](C)[C@H](C)O)[C@@H](O)[C@H]1O,6.71% (inactive),–
CC(C)[C@H](NC(=O)[C@H](CC(=O)O)NC(=O)[C@H](CCCCN)NC(=O)[C@@H](N)CCCN=C(N)N)C(=O)N[C@@H](Cc1ccc(O)cc1)C(=O)O (H-RKDVY-OH),8.88% (inactive),–
NC(=O)[C@@H]1CCCN1C(=O)[C@H](Cc1cnc[nH]1)NC(=O)[C@@H]1CCC(=O)N1,13% (inactive),–
CC[C@H]1OC(=O)[C@H](C)C(=O)[C@H](C)[C@@H](O[C@@H]2O[C@H](C)C[C@H](N(C)C)[C@H]2O)[C@](C)(OC)C[C@@H](C)C(=O)[C@H](C)[C@H]2N(CCCCn3cnc(-c4cccnc4)c3)C(=O)O[C@]12C,-6.38% (inactive),–
C[N+](C)(C)CCOP(=O)(O)OP(=O)([O-])OC[C@H]1O[C@@H](n2ccc(N)nc2=O)[C@H](O)[C@@H]1O,-2.55% (inactive),–
Cc1cnc(C(=O)O)c[n+]1[O-],–,inactive
C=CC1=C(C(=O)O)N2C(=O)[C@@H](NC(=O)/C(=N/OCC(=O)O)c3csc(N)n3)[C@H]2SC1 (stereo in doubt),-1.84% [at 32.5 µM] (inactive),–
O=P(O)(O)C(O)(Cn1ccnc1)P(=O)(O)O,2.94% (inactive),–
C=CC[N+]1([C@H]2C[C@H]3[C@@H]4CC[C@H]5C[C@H](O)[C@@H](N6CCOCC6)C[C@]5(C)[C@H]4CC[C@]3(C)[C@H]2OC(C)=O)CCCC1,4.55% (inactive),–
CC[C@@H](C)[C@@H](N)C1=N[C@H](C(=O)N[C@@H](CC(C)C)C(=O)N[C@@H](CCC(=O)O)C(=O)N[C@@H](C(=O)N[C@@H]2CCCCNC(=O)[C@@H](CC(N)=O)NC(=O)[C@@H](CC(=O)O)NC(=O)[C@@H](Cc3cnc[nH]3)NC(=O)[C@@H](Cc3ccccc3)NC(=O)[C@@H]([C@H](C)CC)NC(=O)[C@@H](CCCN)NC2=O)[C@@H](C)CC)CS1 (X1-LE[d(aIle)][dK][dOrn][dI][dF][dH][dD][dN]; lactam 4-C),7.3% [at 32.5 µM] (inactive),–
Nc1cc(Cl)c(NC2=NCCN2)c(Cl)c1,-0.156% (inactive),–
CCOc1ccc(NC(=S)Nc2ccc(OCC)cc2)cc1,-1.42% (inactive),–
CCc1ncnc2cc(OC)c(OC)cc12,0.167% (inactive),–
Cc1cc(=O)c(C(=O)N[C@@H](C(=O)N[C@@H]2C(=O)N3C(C(=O)O)=C(CSc4nnnn4C)CS[C@H]23)c2ccc(O)cc2)c[nH]1,-1.17% (inactive),–
CC12CCC(C[N+](C)(CCC[N+](C)(C)C)C1)C2(C)C (centres undefined),-2.31% (inactive),–
CN1C(=O)C[C@@H](C(=O)N[C@@H](Cc2cnc[nH]2)C(=O)N2CCC[C@H]2C(N)=O)NC1=O,3.31% (inactive),–
COC(=O)[C@H]1[C@H]2C[C@H]3c4[nH]c5ccccc5c4CCN3C[C@H]2CC[C@@H]1O,-8.45% (inactive),–
CC[C@@H](C)[C@H](N)C(=O)O,0.539% (inactive),–
C/C(=C(/CCO)SSCC1CCCO1)N(C=O)Cc1cnc(C)nc1N (centres undefined),13.7% (inactive),–

SMILES,"activity change, negative = cytotoxicity",Potency
C=C(Nc1ccc(OCC)cc1)Nc1ccc(OCC)cc1,–,inactive
O=C(O)/C=C/C(=O)Nc1ccc(S(=O)(=O)Nc2nccs2)cc1,1.9% (inactive),–
CC(C)=CCC/C(C)=C/CC/C(C)=C/CC/C(C)=C/CC1=C(C)C(=O)c2ccccc2C1=O,–,inactive
CO/N=C(\C(=O)N[C@@H]1C(=O)N2C(C(=O)O)=C(CSc3nc(C)c(CC(=O)O)s3)CS[C@H]12)c1csc(N)n1,11.4% (inactive),–
COc1ccc(/C=C/C(=O)O)cc1,9.38% (inactive),–
CO/N=C(\C(=O)N[C@@H]1C(=O)N2C(C(=O)[O-])=C(C[n+]3cccc4c3CCC4)CS[C@H]12)c1csc(N)n1,9.61% (inactive),–
NCC1CCC(C(=O)O)CC1 (centres undefined),-0.987% [at 32.5 µM] (inactive),–
CCN(CC)CCOC[C@H]1O[C@@H](O)[C@H](OCCN(CC)CC)[C@@H](O)[C@@H]1O,5.65% (inactive),–
CCC(=O)OC(OP(=O)(CCCCc1ccccc1)CC(=O)N1C[C@H](C2CCCCC2)C[C@H]1C(=O)O)C(C)C (some centres undefined),-1.38% (inactive),–
CC(C)=CCC/C(C)=C/CC/C(C)=C/CC/C=C(\C)CC/C=C(\C)CCC=C(C)C,–,inactive
CCCCCCCCCC(=O)NO,–,inactive
NCCO/C=C/[C@H](N)C(=O)O,13.4% (inactive),–
N=C(N)n1cccn1,5.08% (inactive),–
Nc1c(CC(=O)O)cccc1C(=O)c1ccccc1,-20.2% (inactive),–
Cc1ccc(C(C)(C)c2ccc(C)cc2)cc1,-2.07% (inactive),–
CO[C@H]1C[C@H](O[C@H]2[C@H](C)[C@@H](O[C@@H]3O[C@H](C)C[C@H](N(C)C)[C@H]3O)[C@@H](C)C[C@]3(CO3)C(=O)[C@H](C)[C@@H](O)[C@@H](C)[C@@H](C)OC(=O)[C@@H]2C)O[C@@H](C)[C@@H]1O,-14.5% [at 32.5 µM] (inactive),–
CC[C@H]1OC(=O)C[C@@H](O)[C@H](C)[C@@H](O[C@@H]2O[C@H](C)[C@@H](O[C@H]3C[C@@](C)(O)[C@@H](O)[C@H](C)O3)[C@H](N(C)C)[C@H]2O)[C@@H](CC=O)C[C@@H](C)C(=O)/C=C/C(C)=C/[C@@H]1CO[C@@H]1O[C@H](C)[C@@H](O)[C@@H](OC)[C@H]1OC,–,inactive
O=C1c2c(O)cccc2[C@H]([C@@H]2O[C@H](CO)[C@@H](O)[C@H](O)[C@H]2O)c2cc(CO)cc(O)c21,-14% (inactive),–
